This is a sample that favours compounds with a hit; in the whole collection about 2.6% have one here.
KKLEB cytotox – cytotoxicity in KKLEB CF airway cells, primary screen, cytotoxicity control for CF NF-kB inhibitor project, cell-based, uHTS, fluorescence assay plates; hit rate 0.36% among 360,000; activity change (cytotoxicity), % at 5 µM; AID 602141, 2011; KKLEB CF airway cells viability, ATPlite luminescence, overnight; active compounds read low; cells stimulated with P. aeruginosa culture filtrate;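 active = corrected activity change at or below -50% at 5 µM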
CF NFkB inh – inhibitors of PAF-induced NF-kB signaling, primary screen, cell-based, GFP fluorescence, uHTS. hit rate 0.86% among 360,000. KKLEB NF-kB-GFP reporter, GFP fluorescence overnight. inhibition, % at 5 µM;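 active = at least 50% inhibition at 5 µM, scaled per plate between neutral and stimulator controls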;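 also: PAF is a Pseudomonas aeruginosa culture filtrate used as stimulus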
TROY NFkB inh – inhibitors of TROY-driven NF-kB signaling, primary screen, Q293 LMP1-TROYcd cells, NF-kB luciferase, uHTS | Q293 LMP1-TROYcd NF-kB luciferase reporter, 4 h | inhibition, % at 10 µM | hit rate 0.98% among 360,000;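 active = compounds whose plate-normalised and pattern-corrected inhibition of the luciferase reporter signal at the single screening dose is 50% or more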
TWEAK-Fn14 inh – inhibitors of TWEAK-Fn14 signaling, primary screen, luciferase reporter cells, uHTS | hit rate 2% among 360,000 | TWEAK-stimulated Fn14 reporter cells, luciferase luminescence, 8 h | inhibition, % at 10 µM; in the data active = inhibition above about 50%
EWS-Fli inh – EWS/Fli-driven NR0B1 reporter inhibitors, primary screen, A673 cells, NR0B1 luciferase, luminescence, MLPCN library; viability-normalised; AID 651661, 2012; hit rate 0.67% among 350,000; inhibition, % at 12.6 µM;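 active = mean inhibition of at least 50% after viability correction, with every replicate also passing that limit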;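 also: firefly luciferase signal divided by Alamar Blue viability fluorescence both relative to DMSO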
LGR2 antag – inhibitors of bursicon-induced LGR2 CRE-luciferase signal, primary screen, cell-based, HEK293, CRE-luciferase reporter, bursicon stimulation; Drosophila bursicon receptor LGR2 (rickets); bursicon-stimulated, 4 h; inhibition, % at 9.99 µM; hit rate 0.35% among 380,000; AID 720647, 2013;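 active = drop in luminescence signal, shown as inhibition above about 50% in the replicate tests, limit read from the data, passing the limit was not always enough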;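 also: agonist challenge used bursicon conditioned medium at about half maximal strength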
CF NFkB inh conf – inhibitors of PAF-induced NF-kB signaling, retest, confirmation, cell-based, GFP fluorescence, single concentration; shares compounds with CF NFkB inh; hit rate 64% among 1,300; inhibition, % at 5 µM; AID 602472, 2012; KKLEB CF airway cells, overnight; in the data active = inhibition above about 40%;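 also: stimulus PAF is a Pseudomonas aeruginosa filtrate and not platelet activating factor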
Each line names hits and unclear results; the compound was inactive in the other large screens (follow-up assays come after a bar, where shown).

CC1(Cc2ccc(F)cc2)C(=O)Nc2ccc(-c3cccnc3)cc21 (stereo unspecified)	CF NFkB inh 67, TWEAK-Fn14 inh 64 | CF NFkB inh conf 74
Oc1ccccc1C=NNC(=S)NC1CC2C=CC1C2 (stereo unspecified)	none (no result: LGR2 antag)
Cc1ccc(S(=O)(=O)Nc2nc(-c3ccccc3)cs2)cc1	none
CNc1cncc(-c2ccc(OC)c(OC)c2)n1	CF NFkB inh 56 | CF NFkB inh conf inactive
COc1ccc(C(=O)Nc2cccc(OC)c2)cc1	none
O=C(/C=C/c1ccc([N+](=O)[O-])cc1)c1ccccc(=O)c1O	CF NFkB inh 68, TWEAK-Fn14 inh 72, EWS-Fli inh 61 | CF NFkB inh conf inactive
CCOC(=O)C1=C(CC)Nc2ccccc2N=C1NC(=O)c1oc2ccccc2c1C	CF NFkB inh 76 | CF NFkB inh conf 95
C=Cc1ccc(CC2(C)C(=O)Nc3ccc(-c4cccnc4)cc32)cc1 (stereo unspecified)	CF NFkB inh 74, TWEAK-Fn14 inh 81 | CF NFkB inh conf 87
C[C@@H]1CN([C@@H](C)CO)C(=O)Cc2cc(NC(=O)Cn3cnnn3)ccc2O[C@@H]1CN(C)CC1CC1	none (no result: KKLEB cytotox, CF NFkB inh, TROY NFkB inh, TWEAK-Fn14 inh)
Cc1ccc(OCc2ccc(C(=O)Nc3nc4ccccc4n3Cc3ccccc3)o2)c([N+](=O)[O-])c1	none (no result: EWS-Fli inh, LGR2 antag)
CO[C@@H]1CN(C)C(=O)c2cc(NC(=O)Nc3ccccc3F)ccc2OC[C@@H](C)NC[C@@H]1C	none (no result: KKLEB cytotox, CF NFkB inh, TROY NFkB inh, TWEAK-Fn14 inh)
Clc1ccccc1C1=Nn2c(nnc2-c2ccncc2)SC1	CF NFkB inh 78, TWEAK-Fn14 inh 64 (no result: EWS-Fli inh, LGR2 antag) | CF NFkB inh conf 94
Cc1nc2ccccn2c1C(=O)/C=C/c1cccc([N+](=O)[O-])c1	CF NFkB inh 71, TWEAK-Fn14 inh 94 | CF NFkB inh conf inactive
Cn1nnnc1Sc1ncnc2scc(-c3cccc(F)c3)c12	CF NFkB inh 66, TWEAK-Fn14 inh 64, LGR2 antag 83 | CF NFkB inh conf inactive
CCOC(=O)N1CCN(CC(=O)Nc2ccc([N+](=O)[O-])cc2C(=O)Nc2ccccc2F)CC1	CF NFkB inh 67 | CF NFkB inh conf inactive
c1ccc2c(-c3ccc4nncn4c3)cncc2c1	CF NFkB inh 73, TWEAK-Fn14 inh 78 | CF NFkB inh conf 89
CCCCNC(=S)N(C)/N=C/c1ccc(OCC(=O)Nc2ccc(OC)cc2)c(OC)c1	CF NFkB inh 54 | CF NFkB inh conf inactive
COc1cc(C(=O)NC(=S)NNC(=O)c2ccc3c(c2)OCO3)cc(OC)c1OC	none
CCOc1ccc2nc(SCC(=O)c3ccc(O)cc3O)sc2c1	CF NFkB inh 58 | CF NFkB inh conf 45
C[C@H](CO)N1C[C@H](C)[C@@H](CN(C)C(=O)Nc2cccc(F)c2)Oc2ncc(C3=CCCC3)cc2C1=O	none (no result: KKLEB cytotox, CF NFkB inh, TROY NFkB inh, TWEAK-Fn14 inh)
CS(=O)(=O)N1[C@@H]2c3ccc(-c4ccc(F)cc4)c(=O)n3C[C@H]1[C@H](CO)[C@H]2C(=O)N1CCOCC1	none (no result: KKLEB cytotox, CF NFkB inh, TROY NFkB inh, TWEAK-Fn14 inh)
O=C(C[C@H]1C[C@@H]2c3cc(NC(=O)NC4CCCC4)ccc3O[C@@H]2[C@H](CO)O1)NCCN1CCCCC1	none (no result: KKLEB cytotox, CF NFkB inh, TROY NFkB inh, TWEAK-Fn14 inh)
O=C(O)c1cccc(NS(=O)(=O)c2ccc3c(c2)C(=O)c2ccccc2C3=O)c1	none
COc1cccc(-c2nnc3n2N=C(C(C)(C)C)CS3)c1	CF NFkB inh 94, TROY NFkB inh 64, TWEAK-Fn14 inh 92 (no result: EWS-Fli inh, LGR2 antag) | CF NFkB inh conf 98
N#CC1(NC(=O)Cn2ncc(Cl)c(Cl)c2=O)CCCCC1	CF NFkB inh 81, TROY NFkB inh 55, TWEAK-Fn14 inh 78, EWS-Fli inh inconclusive | CF NFkB inh conf inactive
Cc1ccc(S(=O)(=O)Nc2ccc3c(c2)C(=O)N([C@H](C)CO)C[C@@H](C)[C@H](CN(C)Cc2ccc(C(=O)O)cc2)OCCCC[C@@H](C)O3)cc1	none (no result: KKLEB cytotox, CF NFkB inh, TROY NFkB inh, TWEAK-Fn14 inh)
Cc1cc2c([nH]c3ccccc32)c(C)n1	none
COc1ccc(NC(=O)Nc2ccc3c(c2)CC(=O)N([C@@H](C)CO)C[C@@H](C)[C@@H](CN(C)C(=O)Nc2ccc(F)cc2)O3)cc1	none (no result: KKLEB cytotox, CF NFkB inh, TROY NFkB inh, TWEAK-Fn14 inh)
Cc1c2ccncc2cc2c1[nH]c1ccccc12	CF NFkB inh 55 | CF NFkB inh conf inactive
C[C@@H]1CN([C@H](C)CO)C(=O)c2cc(C#CC3CC3)cnc2O[C@H]1CN(C)Cc1ccccn1	none (no result: KKLEB cytotox, CF NFkB inh, TROY NFkB inh, TWEAK-Fn14 inh)
COc1ccc(NC(=O)N(C)C[C@@H]2Oc3c(NC(=O)Nc4ccc(C(F)(F)F)cc4)cccc3C(=O)N([C@H](C)CO)C[C@H]2C)cc1	none (no result: KKLEB cytotox, CF NFkB inh, TROY NFkB inh, TWEAK-Fn14 inh)
COc1nc(N)c(C#N)c(-c2ccc(N(C)CCC#N)cc2)c1C#N	CF NFkB inh 59 | CF NFkB inh conf 75
COc1ccc(C(=O)Nc2nc3ccccc3[nH]2)cc1OC	none
CCC(CO)Oc1cc(NCc2ccccc2C(F)(F)F)c2ncn(C(C)C)c2c1 (stereo unspecified)	CF NFkB inh 61 | CF NFkB inh conf inactive
Cn1nnnc1SCc1ccc(C(=O)Nc2nccs2)cc1	none (no result: EWS-Fli inh, LGR2 antag)
O=C(Nc1ccc(OCC(=O)N2CCOCC2)cc1)c1cncc(Br)c1	CF NFkB inh 57 (no result: EWS-Fli inh) | CF NFkB inh conf 48
COc1ccc(NC(=O)N(C)C[C@@H]2Oc3ccc(NC(=O)Nc4cccc5ccccc45)cc3C(=O)N([C@H](C)CO)C[C@H]2C)cc1	none (no result: KKLEB cytotox, CF NFkB inh, TROY NFkB inh, TWEAK-Fn14 inh)
O=C(C[C@@H]1CC[C@H]2[C@@H](COC[C@H](O)CN2Cc2cc(F)cc(F)c2)O1)Nc1nccs1	none (no result: KKLEB cytotox, CF NFkB inh, TROY NFkB inh, TWEAK-Fn14 inh)
CC(=O)Nc1cccc(C(=O)/C=C/c2ccc(Br)cc2)c1	CF NFkB inh 78, TWEAK-Fn14 inh 67, LGR2 antag 60 | CF NFkB inh conf inactive
O=[N+]([O-])c1ccc2nc(C3CCCCC3)[nH]c2c1	none
COCC#Cc1ccc(CC[C@H]2O[C@H]3CC[C@H](CO)O[C@H]3C[C@@H]2n2cc(C(C)(C)O)nn2)cc1	none (no result: KKLEB cytotox, CF NFkB inh, TROY NFkB inh, TWEAK-Fn14 inh, LGR2 antag)
COc1ccc(CCNC(=O)c2c(O)c3c([nH]c2=O)CCCC3)cc1	CF NFkB inh 51 (no result: EWS-Fli inh, LGR2 antag) | CF NFkB inh conf inactive
O=[N+]([O-])c1ccc(O)c(C2CCCCC2)c1	CF NFkB inh 64, TROY NFkB inh 61, TWEAK-Fn14 inh 52 | CF NFkB inh conf 93
C[C@@H]1CN([C@@H](C)CO)C(=O)Cc2cc(NC(=O)NC3CCCCC3)ccc2O[C@@H]1CN(C)C(=O)Nc1ccc(F)cc1	none (no result: KKLEB cytotox, CF NFkB inh, TROY NFkB inh, TWEAK-Fn14 inh)
